Consider 7 compounds from ChEMBL document CHEMBL1961873, “Compounds: GSK PKIS; Assays: Nanosyn kinase panel” (2012).

The target of experiment [1] is Leukocyte tyrosine kinase receptor (Homo sapiens) (UniProt P29376). The note with it: at 1 µM.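 Also: each value is the mean inhibition of LTK.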
The target in experiment [2] is Tyrosine-protein kinase Lyn (Homo sapiens) (UniProt P07948). As to conditions: at 0.1 µM.
Experiment [3] shares this target. The note with it: at 1 µM.
Experiment [4] has the same target. As to conditions: at 0.1 µM. This is another data set of the same source.
Experiment [5] has the same target. As to conditions: at 1 µM. The source holds these as a separate data set.
Experiment [6] addresses T1, Tyrosine-protein kinase Mer (Homo sapiens) (UniProt Q12866).
T1 sequence (whole entry): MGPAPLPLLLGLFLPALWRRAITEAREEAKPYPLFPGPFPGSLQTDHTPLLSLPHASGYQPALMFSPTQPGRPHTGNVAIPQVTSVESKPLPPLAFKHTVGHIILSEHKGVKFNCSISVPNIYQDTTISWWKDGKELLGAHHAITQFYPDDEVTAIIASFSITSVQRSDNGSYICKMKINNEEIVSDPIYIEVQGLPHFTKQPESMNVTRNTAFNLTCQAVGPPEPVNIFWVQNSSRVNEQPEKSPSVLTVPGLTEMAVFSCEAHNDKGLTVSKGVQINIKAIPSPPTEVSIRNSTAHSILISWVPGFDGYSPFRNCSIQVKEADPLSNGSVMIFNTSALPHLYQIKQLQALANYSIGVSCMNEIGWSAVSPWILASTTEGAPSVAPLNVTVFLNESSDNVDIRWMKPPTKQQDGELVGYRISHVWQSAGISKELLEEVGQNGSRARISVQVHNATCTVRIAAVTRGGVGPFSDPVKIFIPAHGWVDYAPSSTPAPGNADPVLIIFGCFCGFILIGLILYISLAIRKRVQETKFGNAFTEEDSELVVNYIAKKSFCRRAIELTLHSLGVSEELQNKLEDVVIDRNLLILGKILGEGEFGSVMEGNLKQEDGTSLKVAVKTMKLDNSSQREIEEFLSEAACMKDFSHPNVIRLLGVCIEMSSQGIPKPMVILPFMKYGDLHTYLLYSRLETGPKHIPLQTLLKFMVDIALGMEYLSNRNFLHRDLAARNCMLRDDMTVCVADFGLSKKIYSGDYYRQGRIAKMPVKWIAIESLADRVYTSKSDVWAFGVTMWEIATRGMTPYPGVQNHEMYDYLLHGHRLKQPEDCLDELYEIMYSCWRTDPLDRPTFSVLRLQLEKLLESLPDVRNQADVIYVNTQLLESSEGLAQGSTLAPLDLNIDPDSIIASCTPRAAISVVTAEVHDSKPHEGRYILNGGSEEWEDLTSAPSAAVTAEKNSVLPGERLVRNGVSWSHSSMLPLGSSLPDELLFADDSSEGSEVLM
As to conditions: at 0.1 µM.

For experiment [7], the target named is T1, Tyrosine-protein kinase Mer (Homo sapiens). The note with it: at 1 µM.
In experiment [8] the target is Hepatocyte growth factor receptor (Homo sapiens) (UniProt P08581). The note with it: at 0.1 µM.
Experiment [9] has the same target. As to conditions: at 1 µM.
The target in experiment [10] is T2, Muscle, skeletal receptor tyrosine-protein kinase (Homo sapiens) (UniProt O15146).
T2 sequence (whole entry): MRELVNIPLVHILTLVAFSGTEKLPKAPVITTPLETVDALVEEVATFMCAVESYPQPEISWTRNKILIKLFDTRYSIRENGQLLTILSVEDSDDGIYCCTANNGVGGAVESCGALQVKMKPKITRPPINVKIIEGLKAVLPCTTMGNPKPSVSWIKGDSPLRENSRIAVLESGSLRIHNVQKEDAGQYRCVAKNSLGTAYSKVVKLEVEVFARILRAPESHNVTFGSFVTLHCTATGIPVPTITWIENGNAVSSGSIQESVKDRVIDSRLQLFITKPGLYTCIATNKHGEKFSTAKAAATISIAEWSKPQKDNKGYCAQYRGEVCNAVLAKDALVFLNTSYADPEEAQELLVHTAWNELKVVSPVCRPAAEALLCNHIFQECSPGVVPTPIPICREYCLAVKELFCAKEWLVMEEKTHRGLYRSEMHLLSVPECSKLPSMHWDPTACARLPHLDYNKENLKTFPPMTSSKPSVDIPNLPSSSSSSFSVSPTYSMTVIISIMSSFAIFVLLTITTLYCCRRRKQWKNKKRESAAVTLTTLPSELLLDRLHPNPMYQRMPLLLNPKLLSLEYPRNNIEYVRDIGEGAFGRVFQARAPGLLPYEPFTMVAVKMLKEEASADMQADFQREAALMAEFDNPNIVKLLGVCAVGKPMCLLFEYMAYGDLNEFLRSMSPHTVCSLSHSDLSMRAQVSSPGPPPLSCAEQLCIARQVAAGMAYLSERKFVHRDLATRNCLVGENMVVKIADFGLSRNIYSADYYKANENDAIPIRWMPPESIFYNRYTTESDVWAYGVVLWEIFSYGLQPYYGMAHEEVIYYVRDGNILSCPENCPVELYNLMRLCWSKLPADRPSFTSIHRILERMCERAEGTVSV
As to conditions: at 0.1 µM.

For experiment [11], the target named is T2, Muscle, skeletal receptor tyrosine-protein kinase (Homo sapiens). The note with it: at 1 µM.
The target in experiment [12] is Platelet-derived growth factor receptor alpha (Homo sapiens) (UniProt P16234). The note with it: at 0.1 µM.
Experiment [13] shares this target. As to conditions: at 1 µM.
Experiment [14] relates to Platelet-derived growth factor receptor alpha (Homo sapiens), P16234 [D842V]. The note with it: at 0.1 µM.
The test system is the same in experiment [15]. The note with it: at 1 µM.
For experiment [16], the system named is Platelet-derived growth factor receptor alpha (Homo sapiens), P16234 [T674I]. As to conditions: at 0.1 µM.
Experiment [17] has the same test system. As to conditions: at 1 µM.
Experiment [18] relates to Platelet-derived growth factor receptor alpha (Homo sapiens), P16234 [V561D]. As to conditions: at 0.1 µM.
Experiment [19] shares this test system. The note with it: at 1 µM.
Experiment [20] deals with Platelet-derived growth factor receptor beta (Homo sapiens) (UniProt P09619). The note with it: at 0.1 µM.
Platelet-derived growth factor receptor beta (Homo sapiens), sequence (P09619 whole entry): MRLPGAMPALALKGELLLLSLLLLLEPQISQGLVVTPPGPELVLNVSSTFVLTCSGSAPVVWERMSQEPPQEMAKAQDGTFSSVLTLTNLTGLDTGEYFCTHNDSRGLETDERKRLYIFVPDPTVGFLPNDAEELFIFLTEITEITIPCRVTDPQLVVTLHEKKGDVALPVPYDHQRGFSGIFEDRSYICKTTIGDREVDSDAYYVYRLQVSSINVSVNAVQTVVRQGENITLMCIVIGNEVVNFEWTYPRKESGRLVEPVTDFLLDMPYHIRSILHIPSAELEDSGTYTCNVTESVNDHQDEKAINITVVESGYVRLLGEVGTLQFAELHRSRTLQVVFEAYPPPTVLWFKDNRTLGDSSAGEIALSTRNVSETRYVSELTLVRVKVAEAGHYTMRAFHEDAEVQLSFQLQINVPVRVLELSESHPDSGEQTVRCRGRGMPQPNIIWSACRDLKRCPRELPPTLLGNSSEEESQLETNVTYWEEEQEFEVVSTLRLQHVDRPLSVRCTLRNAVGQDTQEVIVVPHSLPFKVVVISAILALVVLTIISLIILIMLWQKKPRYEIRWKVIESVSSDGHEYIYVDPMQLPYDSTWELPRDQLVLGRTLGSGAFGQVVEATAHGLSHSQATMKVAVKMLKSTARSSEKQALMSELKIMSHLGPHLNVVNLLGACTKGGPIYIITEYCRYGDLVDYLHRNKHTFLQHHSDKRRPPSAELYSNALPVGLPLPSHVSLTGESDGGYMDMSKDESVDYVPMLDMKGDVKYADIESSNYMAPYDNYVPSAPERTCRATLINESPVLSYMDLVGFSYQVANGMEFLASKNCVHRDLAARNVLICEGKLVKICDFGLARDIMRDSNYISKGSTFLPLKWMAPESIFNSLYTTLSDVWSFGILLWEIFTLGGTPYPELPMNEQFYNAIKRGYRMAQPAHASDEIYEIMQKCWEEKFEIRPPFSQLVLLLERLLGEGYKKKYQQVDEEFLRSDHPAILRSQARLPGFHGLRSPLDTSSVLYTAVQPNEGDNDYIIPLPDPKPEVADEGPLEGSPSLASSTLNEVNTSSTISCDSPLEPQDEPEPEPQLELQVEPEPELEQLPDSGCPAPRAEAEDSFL

Platelet-derived growth factor receptor alpha (Homo sapiens), P16234 [T674I], sequence (P16234 whole entry T674I): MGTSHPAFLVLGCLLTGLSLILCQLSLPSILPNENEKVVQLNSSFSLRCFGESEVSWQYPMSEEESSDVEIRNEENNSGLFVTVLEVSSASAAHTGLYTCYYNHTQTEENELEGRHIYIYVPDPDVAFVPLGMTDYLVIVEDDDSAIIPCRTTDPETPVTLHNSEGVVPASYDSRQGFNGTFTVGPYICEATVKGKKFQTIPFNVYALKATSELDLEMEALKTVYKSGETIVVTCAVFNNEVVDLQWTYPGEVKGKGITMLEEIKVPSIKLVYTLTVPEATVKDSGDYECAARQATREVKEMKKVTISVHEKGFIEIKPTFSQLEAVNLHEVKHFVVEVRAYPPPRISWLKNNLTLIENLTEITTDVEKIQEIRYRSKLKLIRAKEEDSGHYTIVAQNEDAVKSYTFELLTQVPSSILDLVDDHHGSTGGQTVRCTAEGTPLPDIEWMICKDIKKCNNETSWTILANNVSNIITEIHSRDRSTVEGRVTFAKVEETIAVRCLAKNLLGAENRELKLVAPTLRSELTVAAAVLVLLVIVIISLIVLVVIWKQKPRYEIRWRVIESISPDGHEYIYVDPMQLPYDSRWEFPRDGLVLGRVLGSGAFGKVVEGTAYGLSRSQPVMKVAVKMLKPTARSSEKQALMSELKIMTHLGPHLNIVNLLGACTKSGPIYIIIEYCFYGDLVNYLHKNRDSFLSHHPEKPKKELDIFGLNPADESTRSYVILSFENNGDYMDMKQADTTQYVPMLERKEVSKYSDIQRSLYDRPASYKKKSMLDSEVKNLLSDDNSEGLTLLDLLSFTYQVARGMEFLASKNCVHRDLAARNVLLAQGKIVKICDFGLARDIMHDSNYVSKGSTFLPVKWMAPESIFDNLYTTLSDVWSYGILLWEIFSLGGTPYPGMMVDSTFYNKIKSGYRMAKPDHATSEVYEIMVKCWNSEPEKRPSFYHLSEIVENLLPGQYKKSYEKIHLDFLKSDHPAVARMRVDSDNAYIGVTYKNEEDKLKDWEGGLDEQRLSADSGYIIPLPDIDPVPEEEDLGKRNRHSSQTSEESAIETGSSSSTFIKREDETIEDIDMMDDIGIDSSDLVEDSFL
Platelet-derived growth factor receptor alpha (Homo sapiens), P16234 [V561D], sequence (P16234 whole entry V561D): as the sequence (P16234 whole entry T674I) above, with V561D, I674T counted along it
Tyrosine-protein kinase Lyn (Homo sapiens), sequence (P07948 2-512 limits assumed): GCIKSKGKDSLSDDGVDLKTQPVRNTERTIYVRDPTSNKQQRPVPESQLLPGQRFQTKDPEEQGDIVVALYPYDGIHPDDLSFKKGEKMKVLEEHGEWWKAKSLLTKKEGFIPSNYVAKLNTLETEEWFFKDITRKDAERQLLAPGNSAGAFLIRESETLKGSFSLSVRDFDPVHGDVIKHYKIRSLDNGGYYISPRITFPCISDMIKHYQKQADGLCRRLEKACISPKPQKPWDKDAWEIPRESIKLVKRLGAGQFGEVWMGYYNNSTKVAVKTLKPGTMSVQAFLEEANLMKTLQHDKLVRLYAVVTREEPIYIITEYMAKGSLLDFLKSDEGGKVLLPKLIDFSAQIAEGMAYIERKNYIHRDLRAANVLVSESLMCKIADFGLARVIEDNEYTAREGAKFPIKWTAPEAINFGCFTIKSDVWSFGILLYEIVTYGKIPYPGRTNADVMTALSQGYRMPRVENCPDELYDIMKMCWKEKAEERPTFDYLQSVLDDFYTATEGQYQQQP
Platelet-derived growth factor receptor alpha (Homo sapiens), P16234 [D842V], sequence (P16234 whole entry D842V): as the sequence (P16234 whole entry T674I) above, with I674T, D842V counted along it

For orientation: inhibition means the change of the read-out against control, counted positive when it falls. Consider `CCn1c(-c2nonc2N)nc2ccncc21`, for which the inhibition is 0.42% in experiment [1]; 2.64% in experiment [2]; -1.88% in experiment [3]; 1.5% in experiment [4]; -0.9% in [5]; 0.16% in experiment [6]. The inhibition in experiment [7] is -0.52%; in experiment [8], 8.81%; in [9] it was 2.41%; in experiment [10], -0.65%; in [11] it was 1.96%; in experiment [12] it was 8.83%. In addition, the inhibition was 7.48% in experiment [13]; 0.54% in [14]; 1.96% in experiment [15]; 2.72% in [16]; 1.31% in experiment [17]; 2.31% in [18]. Also, the inhibition in [19] turned out to be 3.59%; in experiment [20] it was 0.36%.

On to `COc1cc2ncn(-c3cc(OCc4ccccc4C(F)(F)F)c(C(N)=O)s3)c2cc1OC`, for which the inhibition in experiment [1] came out at 4.35%; in experiment [2], 6.12%; in [3], 21.5%; in [4], 3.89%; in [5], 17.4%; in experiment [6], 2.08%. Further, the inhibition stood at 9.28% in experiment [7]; 4.37% in experiment [8]; 19.5% in experiment [9]; 11% in experiment [10]; 32.7% in experiment [11]; 47.1% in [12]. Besides, the inhibition in experiment [13] was 83.5%; in experiment [14], 29.5%; in experiment [15], 79.9%; in experiment [16], 19.1%; in experiment [17], 68%; in experiment [18], 36.6%. Also, the inhibition in [19] was determined as 84.9%; in experiment [20], 45%.

For the compound `Nc1nc(-c2ccccn2)c(-c2ccc3ncccc3n2)s1`, the inhibition stood at 2.34% in [1]; 4.59% in experiment [2]; 4.44% in experiment [3]; 2.14% in experiment [4]; 3.06% in [5]; 0.73% in experiment [6]. Moreover, the inhibition in experiment [7] amounted to 4.5%; in experiment [8], 2.46%; in experiment [9] it was 9.52%; in experiment [10], 3.99%; in experiment [11], 4.69%; in [12], 5.63%. The inhibition is 11.4% in experiment [13]; 1.02% in experiment [14]; 1.79% in experiment [15]; 3.45% in experiment [16]; 7.4% in experiment [17]; -0.56% in [18]. The inhibition in [19] was -1.5%; in experiment [20] it was 6.46%.

As to `CCn1c(-c2nonc2N)nc2c(N3CCCC3)nccc21`, the inhibition was -0.6% in experiment [1]; 1.31% in [2]; -0.07% in experiment [3]; 1.13% in experiment [4]; 0.52% in experiment [5]; 0.24% in [6]. Further, the inhibition in experiment [7] is 1.56%; in experiment [8], -3.32%; in experiment [9], -1.91%; in experiment [10] it was 1.25%; in experiment [11] it was 3.11%; in experiment [12], -0.08%. In addition, the inhibition worked out at 6.63% in [13]; 1.78% in experiment [14]; 3.11% in experiment [15]; 0.33% in experiment [16]; 0.11% in experiment [17]; 3.21% in experiment [18]. The inhibition was 3.61% in experiment [19] and 3.37% in [20].

Turning to `Cc1ccc(C(=O)NC2CCCCC2)cc1-c1ccc(C(=O)NCC2CC2)cc1`, the inhibition came out at 0.02% in experiment [1]; 2.9% in experiment [2]; 2.6% in experiment [3]; 1.53% in [4]; 0.34% in experiment [5]; 1.63% in [6]. Moreover, the inhibition in [7] stood at 3.6%; in experiment [8], 4.53%; in experiment [9] it was 5.05%; in experiment [10], 6.01%; in [11], 8.57%; in experiment [12] it was 12.3%. The inhibition in experiment [13] was 12.8%; in [14], 2.47%; in experiment [15], 1.67%; in experiment [16] it was 4.09%; in experiment [17], -1.01%; in experiment [18], 1.21%. For the same compound, the inhibition is 17.2% in experiment [19] and 6.66% in [20].

For `COc1ccc(COc2ccc(Cc3cnc(N)nc3N)cc2OC)cc1`, the inhibition in experiment [1] was -0.41%; in experiment [2], 0.58%; in [3], 0.33%; in experiment [4], 0.18%; in [5] it was 2.08%; in experiment [6], 2.31%. In addition, the inhibition in [7] was found to be 3.48%; in [8], 2.14%; in experiment [9] it was 5.98%; in experiment [10], 4.72%; in experiment [11], 9.52%; in experiment [12], 10.9%. The inhibition in experiment [13] worked out at 15.7%; in experiment [14], 0.95%; in experiment [15], 1.88%; in [16], 2.62%; in experiment [17] it was 1.3%; in [18], 2.4%. Also, the figures for the inhibition in experiment [19] and in experiment [20] were 5.93% and 8.68%, respectively.

As to `COC(=O)Nc1nc2cc(Oc3cccc(NC(=O)Nc4cc(C(F)(F)F)ccc4F)c3)ccc2[nH]1`, the inhibition in [1] was 24.9%; in experiment [2], 7.9%; in experiment [3], 45.9%; in [4] it was 5.64%; in [5] it was 41.6%; in experiment [6] it was -1.21%. In addition, the inhibition is -0.14% in experiment [7]; 1% in [8]; 0.32% in experiment [9]; 4.58% in [10]; 32.3% in experiment [11]; 48.6% in [12]. The inhibition in [13] stood at 80.2%; in experiment [14], 2.6%; in experiment [15], 8.72%; in [16], 4.75%; in [17], 37.5%; in experiment [18] it was 40.7%. The results for the inhibition in [19] and in [20] were 87.4% and 11.4%, respectively.
